Drawing on PubChem BioAssay (NCI), this text covers growth for ten molecules.

SMILES strings stand for the structures. About 83,000 compounds went through this panel and 20% of them were active in at least one assay; those are over-represented in the sample as a whole.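 Single-concentration screen, 48 h exposure, 96-well plates. Endpoint: percent growth. Below 10 = active.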 Unmarked numbers belong to inactive results. Activity calls are given as the source filed them.

Assay in all cases: NCI-60 one-dose screen, 48 h (100 = growth as untreated, 0 = no growth, -100 = all killed)
The test system of assay [1] is NCI-H226 lung. The note with it: 10 µM unless noted.
The test system of assay [2] is NCI-H322M lung. The note with it: 10 µM unless noted.
For assay [3], the system named is HOP-62 NSCLC. The note with it: 10 µM unless noted.
For assay [4], the system named is K-562 leukemia. Conditions: 10 µM unless noted.
Assay [5] deals with SF-295 CNS. The note with it: 10 µM unless noted.
The test system of assay [6] is SNB-19 CNS. The note with it: 10 µM unless noted.
Assay [7] concerns SK-MEL-5 melanoma. Conditions: 10 µM unless noted.
Assay [8] relates to LOX IMVI melanoma. Conditions: 10 µM unless noted.
Assay [9] has as its system TK-10 renal. The note with it: 10 µM unless noted.
For assay [10], the system named is SR leukemia. The note with it: 10 µM.
The test system of assay [11] is IGROV1 ovarian. The note with it: 10 µM.
For assay [12], the system named is HCC-2998 colon. Conditions: 10 µM unless noted.
Assay [13] concerns NCI-H522 lung. Conditions: 10 µM unless noted.
Assay [14] concerns HCT-15 colon. The note with it: 10 µM.
Assay [15] concerns EKVX NSCLC. Conditions: 10 µM unless noted.
Assay [16] has as its system CCRF-CEM leukemia. The note with it: 10 µM unless noted.
Assay [17] relates to MOLT-4 leukemia. The note with it: 10 µM.
Assay [18] deals with RPMI-8226 leukemia. Conditions: 10 µM unless noted.

Turning to `CC(=O)[O][Hg][c]1nc2c(c(=O)n(C)c(=O)n2C)n1C`, the growth in assay [1] is 108%; in [2], 95.7%; in assay [3], 120%; in [4] it was 60.3%; in assay [5] it was 98.9%; in assay [6] it was 98.2%. The growth in [7] is 90.8%; in assay [8] it was -28.5% (active); in [9], 110%; in assay [10], 41.3%; in assay [11] it was 81%; in assay [12] it was 131%.
In the case of `CCOc1cc(C=C(C#N)C#N)cc(Br)c1O`, the growth was 106% in [1]; 98.1% in [2]; 111% in [3]; 100% in [13]; 75.2% in assay [4]; 110% in [5]. For the same molecule, the growth was 102% in [14]; 105% in [7]; 97.1% in assay [8]; 104% in assay [15]; 102% in [9]; 102% in assay [16]. The growth in assay [17] is 85.5%; in assay [10], 93.4%; in [11] it was 109%; in assay [12], 99.4%.
As for `Cc1cc(NC(=O)CCc2ccc(N3C(N)=NC(N)=NC3(C)C)cc2)ccc1S(=O)(=O)F`, the growth was 37.4% in [1]; 29.7% in [2]; 28.7% in assay [3]; -17.2% (active) in assay [13]; 22.8% in assay [4]; 5.44% (active) in [5]. Further, the growth in assay [14] is 60.1%; in [6] it was 45%; in assay [7], 13.9%; in assay [8], 18.1%; in assay [15] it was 58.8%; in assay [9] it was 14.1%. Moreover, the growth was -13% (active) in assay [16], 21.6% in [17], -23.7% (active) in [10] and -24.6% (active) in assay [18].
On to `C[As](=O)(O)c1ccc(C(=O)O)cc1`, for which the growth was 99.7% in assay [1]; 115% in assay [2]; 108% in [3]; 122% in assay [4]; 99.8% in assay [5]; 99.2% in [14]. In addition, the growth is 106% in [6]; 108% in assay [7]; 115% in assay [8]; 107% in assay [9]; 118% in [10]; 120% in [11]. Moreover, the growth in assay [12] is 116%.
Turning to `CC(C)[C@]12O[C@H]1[C@@H]1O[C@]13[C@]1(O[C@H]1C[C@H]1C4=C(CC[C@@]13C)C(=O)OC4)[C@@H]2OC(=O)OC(C)(C)C`, the growth in assay [1] is 12.6%; in [2], 3.68% (active); in assay [3], 16.6%; in assay [13], -34.3% (active); in assay [5], -28.7% (active); in assay [6], 16.5%. Also, the growth in [7] was -2.1% (active); in assay [15], -22.4% (active); in assay [9], 5.21% (active); in [16], 13.4%; in assay [17] it was -3.98% (active); in assay [18] it was 20.6%. In addition, the growth in assay [11] is -5.58% (active); in assay [12] it was -38% (active).
For `O=C1NC(=O)C(O)(C2(O)C(=O)NC(=O)NC2=O)C(=O)N1`, the growth in assay [1] is 99.5%; in [2] it was 132%; in [3], 97.6%; in assay [13] it was 94.3%; in assay [4], 87.9%; in assay [5], 133%. Further, the growth was 107% in assay [14]; 96.1% in [6]; 86.7% in [7]; 91.9% in [8]; 110% in assay [15]; 118% in assay [9]. Also, the growth in [17] is 85.2%.
On to `O=C(O)C1[O][Sb][O]C1C(=O)O` (stereo not given), for which the growth in assay [1] was 93.9%; in [2], 101%; in assay [3] it was 109%; in assay [4], 89.1%; in assay [5] it was 123%; in [14], 88.5%. The growth in [7] was 86.9%; in assay [8] it was -57.9% (active); in [9], 101%; in assay [17] it was 94.6%; in assay [10], 70%; in assay [18], 99.3%. Also, the growth in assay [11] was 81.8%; in assay [12], 106%.
Consider `C=CCc1ccc(OC(=O)Cc2ccccc2)c(OC)c1`, for which the growth in assay [1] was 95%; in assay [2], 98.3%; in assay [3] it was 93.2%; in assay [13], 90.4%; in [5], 95.7%; in assay [14] it was 103%. The growth is 110% in [6]; 102% in assay [7]; 93.6% in assay [8]; 110% in assay [9]; 101% in assay [16]; 106% in assay [18]. Also, the results for the growth in assay [11] and in [12] were 99.8% and 95.8%, respectively.
As for `CC1(C)N=C(N)N=C(N)N1c1ccc(CCC(=O)Nc2cccc(S(=O)(=O)F)c2)cc1`, the growth in assay [1] is 89%; in [2], 79%; in assay [3], 82.8%; in [4] it was 26.2%; in assay [5] it was 89.6%; in assay [14], 81.9%. Also, the growth was 32.9% in assay [7]; 23.5% in assay [8]; 56.8% in assay [15]; 98.9% in [9]; 82.7% in [17]; 35.6% in assay [10]. Further, the growth in assay [11] was 39.4%.
With `CC12CCC(=O)C=C1CCC1C2CCC2(C)C(C(=O)COC(=O)Cc3ccc(N(CCCl)CCCl)cc3)CCC12` (stereo not given), the growth was 72.5% in assay [1]; 180% in assay [2]; 106% in assay [3]; 81.9% in assay [13]; 77.5% in [4]; 74.5% in [5]. The growth in assay [14] was 86.2%; in assay [6] it was 96.2%; in assay [7], 85%; in assay [8], 86.4%; in assay [15] it was 53.1%; in assay [9], 112%. The growth was 26.7% in assay [16], -2.48% (active) in assay [10] and -28.3% (active) in assay [12].
